The nature of experiment [1]: HepG2 liver cancer cell viability effects, profiling panel, resazurin fluorescence, 24 h, PK04 Diversity Set (AID 1172). Note: test concentration not given here. The note with it: higher = more signal.
The nature of experiment [2]: basal S. cerevisiae growth modulation, no modifier, primary screen, OD600, strain BY4716, 24 h, basal condition (AID 1173). The note with it: OD600, 24 h, higher = more signal, called active from +8 up or from −8 down.
Experiment [3] is described as follows: MM1S myeloma cell viability, profiling panel, resazurin fluorescence, basal, 24 h, PK04 Diversity Set (AID 1174).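 Note: MM1S multiple myeloma cell line; test concentration not given here.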 To be noted: higher = more signal, called active from +8 up or from −8 down. A general note: Alamar Blue is a resazurin reagent that responds to reducing activity.
Experiment [4] has as its target Dihydroorotate dehydrogenase (quinone), mitochondrial (Plasmodium falciparum (isolate 3D7)) (UniProt Q08210). The experiment is described as follows: PfDHODH enzyme inhibitors, primary screen, biochemical, C-terminal His tag, absorbance 600 nm (AID 1175).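 Note: recombinant parasite enzyme with a five histidine tag at its C terminus; test concentration not given here.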 The note with it: DCIP absorbance 600 nm, higher = more signal, called active from +8 up or from −8 down.
Experiment [5] can be described thus: P. aeruginosa biofilm formation inhibitors, primary screen, strain PAO1, LB-PBS medium, absorbance 600 nm (AID 1176). Note: test concentration not given here. The note with it: P. aeruginosa PAO1 growth/biofilm, A600, 12 h; higher = more signal.
Experiment [6] can be described thus: S. cerevisiae RM11-1a growth modifiers, primary screen, strain RM11-1a, OD600, basal, 24 h (AID 1177).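 Note: cultures grown under basal conditions with no added stressor; test concentration not given here.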 The note with it: OD600, 24 h, higher = more signal, called active from +8 up or from −8 down.
Experiment [7] can be described thus: E. coli acrAB mutant growth effects, primary screen, E. coli filamentation inducers, strain DRC39, OD650, 24 h (AID 1178).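 Note: growth measured as culture turbidity by optical density at 650 nm; test concentration not given here.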 The note with it: higher = more signal, called active from +8 up or from −8 down.
Experiment [8] is described as follows: E. coli acrAB mutant growth effects, primary screen, E. coli filamentation inducers, strain DRC39, OD650, 48 h (AID 1179).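 Note: screen aims at cell division blockers that make cells filament.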 To be noted: E. coli DRC39 delta-acrAB growth, higher = more signal, called active from +8 up or from −8 down.
The nature of experiment [9]: RPMI8226 myeloma cell viability, profiling panel, resazurin fluorescence, basal, 24 h, PK04 Diversity Set (AID 1180).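 Note: RPMI8826 multiple myeloma cell line at 5000 cells per well; test concentration not given here.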 The note with it: higher = more signal.
Experiment [10] concerns the target E3 ubiquitin-protein ligase XIAP (Homo sapiens) (UniProt P98170). The experiment is described as follows: XIAP binders, primary screen, biophysical, small-molecule microarray, fluorescence 635 nm (AID 1181).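 Note: score merges 667 nm emission and signal to noise over triplicate slides.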 To be noted: small-molecule microarray binding, higher = more signal.

In PubChem BioAssay one finds z-score and composite z-score data, which are given here for 12 compounds.

Molecules are shown by their SMILES. The source made the active and inactive calls. Unless noted, the rule behind the calls is not given here.

E3 ubiquitin-protein ligase XIAP (Homo sapiens), sequence (P98170 whole entry, looked up): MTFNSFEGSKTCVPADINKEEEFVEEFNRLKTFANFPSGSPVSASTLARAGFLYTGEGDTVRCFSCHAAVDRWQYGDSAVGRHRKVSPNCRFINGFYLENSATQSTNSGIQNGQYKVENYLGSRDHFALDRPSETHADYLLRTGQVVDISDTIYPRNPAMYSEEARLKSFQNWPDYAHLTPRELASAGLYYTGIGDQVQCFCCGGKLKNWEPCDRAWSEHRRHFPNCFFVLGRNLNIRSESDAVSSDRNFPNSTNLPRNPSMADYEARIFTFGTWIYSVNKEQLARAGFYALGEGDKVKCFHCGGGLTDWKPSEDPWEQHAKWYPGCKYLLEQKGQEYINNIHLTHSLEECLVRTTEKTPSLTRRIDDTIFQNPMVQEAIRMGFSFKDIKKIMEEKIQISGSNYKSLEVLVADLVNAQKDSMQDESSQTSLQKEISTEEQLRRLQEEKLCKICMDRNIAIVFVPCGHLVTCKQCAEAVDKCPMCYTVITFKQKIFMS
Dihydroorotate dehydrogenase (quinone), mitochondrial (Plasmodium falciparum (isolate 3D7)), sequence (Q08210 whole entry, looked up): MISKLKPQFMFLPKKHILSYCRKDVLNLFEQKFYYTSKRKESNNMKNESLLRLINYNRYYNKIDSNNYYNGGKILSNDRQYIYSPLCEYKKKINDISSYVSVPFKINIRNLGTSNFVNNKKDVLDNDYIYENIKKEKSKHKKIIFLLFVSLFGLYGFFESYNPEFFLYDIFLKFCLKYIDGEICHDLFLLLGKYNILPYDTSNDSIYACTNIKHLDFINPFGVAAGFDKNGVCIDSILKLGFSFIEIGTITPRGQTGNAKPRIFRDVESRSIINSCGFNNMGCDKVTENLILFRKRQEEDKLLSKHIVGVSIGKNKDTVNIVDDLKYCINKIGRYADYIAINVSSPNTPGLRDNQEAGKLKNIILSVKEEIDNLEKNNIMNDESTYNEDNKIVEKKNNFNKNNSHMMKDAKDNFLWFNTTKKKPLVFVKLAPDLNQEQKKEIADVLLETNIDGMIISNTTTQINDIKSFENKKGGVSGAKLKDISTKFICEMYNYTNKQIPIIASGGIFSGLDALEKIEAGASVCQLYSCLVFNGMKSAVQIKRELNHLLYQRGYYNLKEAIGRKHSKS

Turning to `O=C(NN=C1C[C@@H](O)[C@@H](O)[C@@H]2[C@@H]3C(=O)N(Cc4ccc5c(c4)OCO5)C(=O)[C@@H]3CC[C@@H]12)OCc1ccccc1`, the z-score in experiment [1] is 0.0352; in experiment [2], -1.59 (inactive); in [3] it was 0.987 (inactive); in experiment [5] it was -0.683 (inactive); in experiment [6], -1.09 (inactive); in [7], 0.747 (inactive). The z-score was -0.715 (inactive) in experiment [8] and -0.32 in experiment [9]. Also, the values for the composite z-score in experiment [4] and in experiment [10] were -2.65 (inactive) and -0.152, respectively.
As for `CCOC(=O)[C@H](Cc1ccccc1)NC(=O)CCC1CC(OC(=O)NCCc2ccc(F)cc2)CC2(CCCC(COC(=O)NCCC(C)C)O2)O1` (stereo not given in full), the z-score in [1] was 0.456; in [2] it was -0.0624 (inactive); in [3], 0.129 (inactive); in experiment [5] it was 0.0737 (inactive); in [6], 1.05 (inactive); in experiment [7], 0.953 (inactive). The z-score in [8] was -0.203 (inactive); in experiment [9], 1.16. The composite z-score is 0.0106 (inactive) in experiment [4] and -0.0543 in [10].
Turning to `CC(C)(C)N1C(=O)[C@H]2[C@H]3[C@H](O)[C@H](O)CC(=NNC(=O)OCc4ccccc4)[C@@H]3CC[C@H]2C1=O`, the z-score is -0.169 in [1]; 0.216 (inactive) in experiment [2]; -0.484 (inactive) in experiment [3]; -0.413 (inactive) in experiment [5]; -0.168 (inactive) in experiment [6]; 0.223 (inactive) in experiment [7]. Moreover, the z-score in experiment [8] was 0.342 (inactive); in [9] it was -0.376. Moreover, the composite z-score in [4] is -0.111 (inactive); in experiment [10], -0.102.
As to `O=C1CCCC=C1C(O)C1CCCCC1` (stereo not given), the z-score is -0.075 in experiment [1]; -0.143 (inactive) in experiment [2]; -0.254 (inactive) in experiment [3]; -0.458 (inactive) in experiment [5]; -0.647 (inactive) in [6]; 0.342 (inactive) in experiment [7]. Moreover, the z-score is 0.456 (inactive) in experiment [8] and 0.289 in experiment [9]. Moreover, the values for the composite z-score in experiment [4] and in experiment [10] were -1.76 (inactive) and -0.242, respectively.
For `CCC1=NOC(CCC2CC(OC(=O)NCc3cccc4c3OCO4)CC3(CCCC(COC(=O)NCCc4ccc(Cl)cc4)O3)O2)C1` (stereo not given), the z-score in [1] was 0.22; in experiment [2] it was 0.519 (inactive); in experiment [3] it was -0.0555 (inactive); in [5], 0.52 (inactive); in experiment [6] it was 0.0088 (inactive); in experiment [7], 0.137 (inactive). In addition, the z-score was 0.377 (inactive) in experiment [8] and 0.73 in experiment [9]. In addition, the composite z-score in experiment [4] is -0.362 (inactive); in experiment [10], -0.0476.
Regarding `COC(=O)[C@H](C)NC(=O)CCC1CC(OC(=O)NCc2cccc3ccccc23)CC2(CCCC(COC(=O)NCCCN3CCCC3=O)O2)O1` (stereo not given in full), the z-score is 0.607 in experiment [1]; -0.0554 (inactive) in experiment [2]; 0.478 (inactive) in experiment [3]; 0.286 (inactive) in experiment [5]; 0.0627 (inactive) in experiment [6]; 0.992 (inactive) in experiment [7]. The z-score in experiment [8] is -1.34 (inactive); in experiment [9], -0.0303. Further, the composite z-score in experiment [4] was -0.104 (inactive); in experiment [10], -0.273.
As to `O=C1[C@H]2[C@H]3[C@H](O)[C@H](O)CC(=NO[C@@H]4O[C@H](CO)[C@@H](O)[C@H](O)[C@H]4O)[C@H]3CC[C@H]2C(=O)N1C[C@@H]1CCCO1`, the z-score was 0.724 in experiment [1]; 0.628 (inactive) in experiment [2]; -1.45 (inactive) in [3]; -0.355 (inactive) in experiment [5]; 0.855 (inactive) in [6]; 0.42 (inactive) in experiment [7]. For the same compound, the z-score is 0.595 (inactive) in experiment [8] and -0.39 in [9]. For the same compound, the composite z-score in [4] is -0.595 (inactive); in experiment [10], 0.127.
`COC(=O)[C@H](C)NC(=O)CCC1CC(OC(=O)NCc2ccc3c(c2)OCO3)CC2(CCCC(COC(=O)NCc3ccccc3)O2)O1` (stereo not given in full): the z-score is 1.24 in [1]; -0.67 (inactive) in experiment [2]; -0.731 (inactive) in experiment [3]; 0.38 (inactive) in experiment [5]; 0.479 (inactive) in experiment [6]; 1.03 (inactive) in experiment [7]. Also, the z-score in experiment [8] was 0.32 (inactive); in experiment [9] it was 1.11. In addition, the composite z-score was -0.504 (inactive) in [4] and -0.205 in experiment [10].
As for `CO[C@H]1COC(=O)CCC[C@H](C)[C@H](OC)COC(=O)CC=C[C@@H]1C`, the z-score is 0.631 in experiment [1]; -2.21 (inactive) in experiment [2]; 0.364 (inactive) in experiment [3]; -0.692 (inactive) in experiment [5]; -1.93 (inactive) in experiment [6]; 0.115 (inactive) in [7]. In addition, the results for the z-score in experiment [8] and in experiment [9] were 0.757 (inactive) and 0.541, respectively. Further, the composite z-score in experiment [4] is -1.04 (inactive); in [10] it was 0.0593.
Turning to `CCOC(=O)[C@H](Cc1ccccc1)NC(=O)CCC1CC(OC(=O)NCCc2ccc(F)cc2)CC2(CCCC(COC(=O)NCCOc3ccccc3)O2)O1` (stereo not given in full), the z-score in [1] is 0.121; in [2] it was -0.245 (inactive); in [3], -0.02 (inactive); in [5] it was 0.651 (inactive); in experiment [6] it was 0.408 (inactive); in experiment [7], 0.417 (inactive). Besides, the results for the z-score in experiment [8] and in experiment [9] were 0.343 (inactive) and 0.194, respectively. Also, the results for the composite z-score in [4] and in experiment [10] were -0.189 (inactive) and -0.0166, respectively.
For `CO[C@@H]1C=CCC(=O)N[C@@H](C)C(=O)OC[C@@H](OC)[C@H](C)C=CCC(=O)OC[C@H]1C`, the z-score in [1] was -0.103; in experiment [2], -0.615 (inactive); in experiment [3], 0.697 (inactive); in experiment [5], -0.507 (inactive); in [6], -0.718 (inactive); in [7], 0.267 (inactive). For the same compound, the figures for the z-score in experiment [8] and in experiment [9] were -0.42 (inactive) and 0.103, respectively. In addition, the results for the composite z-score in experiment [4] and in [10] were -0.765 (inactive) and -0.169, respectively.
Regarding `CCOC(=O)CCN1C(=O)[C@H]2[C@H]3[C@H](O)[C@H](O)CC(=O)[C@@H]3CC[C@H]2C1=O`, the z-score is 1.09 in experiment [1]; -0.375 (inactive) in experiment [2]; 0.344 (inactive) in experiment [3]; -0.708 (inactive) in experiment [5]; -0.405 (inactive) in [6]; -0.512 (inactive) in experiment [7]. The figures for the z-score in [8] and in experiment [9] were -0.897 (inactive) and 0.651, respectively. Moreover, the composite z-score in experiment [4] was 0.462 (inactive); in [10], 0.0408.
